ATXN2 expr inh – Primary qHTS for Inhibitors of ATXN expression | AID 1745845, 2022 | HEK-293 ATXN2-luciferase reporter, luminescence, 24 h | Potency, µM (doses to about 57 µM), inactives show top-dose activity change, negative = inhibition, hits mostly inhibitors | actives 0.72% (n = 360,000); note: % is set by controls: 0 for no effect and ±100 for the full control effect; nearly all actives have a fitted effect of over 55% in size
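ATXN2-luciferase reporter cells (luciferase flanked by upstream and downstream ATXN2 gene portions) were treated 24 h at 37 °C with compounds at up to 57 uM. SteadyGlo luminescence gave expression; GF-AFC fluorescence gave viability.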
TGFb inhibitor – qHTS for Inhibitors of TGF-b | Potency, µM (top dose mostly 46.1 µM), inactives show at the top dose activity, negative = inhibition, actives largely listed as inhibitors | actives 1.2% (n = 410,000) | AID 588855, 2011 | HepG2 CAGA-GFP TGF-b/SMAD3 reporter, GFP fluorescence, 18 h; TGF-beta stimulated, 500 pg/mL final; note: % is set by controls: 0 for no effect and ±100 for the full control effect; nearly all actives have a fitted effect of over 65% in size
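First, reporter cells (HEPG2 CAGA-GFP) rested 2 h at 37 degrees C. Next, compounds were pinned in and TGF-beta added to 500 pg/mL final. After 18 h, GFP was imaged per cell and summed per well.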
S2 tox – Viability Counterscreen for Primary qHTS for Inhibitors of ATXN expression; Potency, µM (highest dose often 56.7 µM), hits mostly cytotoxic; actives 0.49% (n = 400,000); S2 cells (HEK-293 line with an ATXN2-luciferase reporter) viability, CellTiter-Fluor protease fluorescence, 24 h; note: nearly all actives have a fitted effect of over 40% in size
KB-3-1 cytotox – qHTS assay for MDR1-selective chemotherapeutics: Primary screen using the parental adenocarcinoma cell KB-3-1; Potency, µM (series often up to 46.1 µM), hits mostly cytotoxic; KB-3-1 viability, CellTiter-Glo ATP luminescence, 72 h; AID 1347075, 2019; actives 1.4% (n = 400,000); note: % is set by controls: 0 for no effect and ±100 for the full control effect; nearly all actives have a fitted effect of over 60% in size
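Cells are dispensed, compounds pinned in, plates held at 37 °C for 72 h, then CellTiter-Glo is added and luminescence read after 10 minutes. Cell line: parental KB-3-1 in phenol-red-free DMEM, 10% FBS.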
HepG2 viability – qHTS for Inhibitors of TGF-b: Cytotox Counterscreen; HepG2 CAGA-GFP viability, ATP luminescence, 18 h; Potency, µM (titrated, usually from 46.1 µM), inactives show at the highest dose activity change, negative = cytotoxicity, hits mostly cytotoxic; actives 0.76% (n = 410,000); AID 588856, 2011
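CellTiter-Glo luminescence gave cytotoxicity after 18 hours at 37 degrees C. The cells were HepG2 CAGA-GFP in 1% FBS DMEM, stimulated with 500 pg/mL TGF-beta after compound addition. %Activity was normalised to no-cell wells (complete cell-killing) and DMSO (no toxicity), and curves were fitted and classified.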
KB-V1 MDR tox – qHTS assay for MDR1-selective chemotherapeutics: Primary screen using the drug-selected MDR subline cells KB-V1; actives 3.4% (n = 400,000); AID 1347076, 2019; KB-V1 MDR cells viability, CellTiter-Glo, 72 h; Potency, µM (titrated, usually from 46.1 µM), hits mostly cytotoxic; note: % is set by controls: 0 for no effect and ±100 for the full control effect; nearly all actives have a fitted effect of over 60% in size
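In this primary screen, KB-V1 cells overexpressing P-gp are incubated with library compounds (lowest to highest concentration) for 72 h at 37 degrees C before a luminescent ATP viability read.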
The depositor's hits bear a star; i = inactive; ? = inconclusive; . = no result shown; ! = a repeat was not active. Shown are actives, neighbours in structure and some others; about 5.9% of the full set was active somewhere. Calls come from the whole dose curve; as a rule, active = well fitted curve in the direction sought with a large enough effect; inconclusive = small, poorly fitted or top-dose-only effect, or another doubt; inactive = no such curve, though single readings can be large; an effect the other way counts as inactive or inconclusive. Potency is the fitted concentration of half-maximal effect.

SMILES | ATXN2 expr inh | TGFb inhibitor | S2 tox | KB-3-1 cytotox | HepG2 viability | KB-V1 MDR tox
Cc1ccc(Cl)cc1N1CCN(C(=O)CN2C(=O)COc3ccc(S(=O)(=O)N4CCC(C)CC4)cc32)CC1 | -2% | -1% | i | i | -22% | ?
COc1cc2cnc(-c3ccccc3)c(-c3ccc(C#N)cc3)c2cc1OC | ? | 13% | ? | 13µM* | -8% | i
CCCS(=O)(=O)N1CCCC(C(=O)NCCCOC)C1 (centres undefined) | 14% | 11% | i | i | -3% | i
Cc1cc(C)cc(-n2c(SCC(=O)Nc3nnc(C)s3)nc3c([nH]c4ccccc43)c2=O)c1 | 13% | 1% | i | i | -1% | i
CCc1ccc(CNC(=O)C2COc3ccc(OC)cc3C2)cc1 (centres undefined) | 1% | 0% | i | i | 0% | i
CC(=O)c1ccc(NC(=O)CC(c2cccs2)N2Cc3ccccc3C2=O)cc1 (centres undefined) | 45% | -3% | i | i | -3% | i
Cc1ccc(-c2cnc3cc(C)nn3c2)cc1 | -17% | 3% | i | i | 0% | ?
O=C(Nc1ccc(F)c(F)c1)C1CCN(S(=O)(=O)c2cccc3nonc23)CC1 | -14% | -30% | i | ? | -17% | 12µM*
Cc1ccccc1Nc1c(-c2ccccc2O)nc2sccn12 | . | -30% | . | . | -39% | .
COc1cccc(CN2CCC(C(=O)Nc3ccc(Oc4cccnc4)cc3)CC2)c1 | -11% | ? | i | . | -13% | .
O=S(=O)(Nc1ccc(Br)cc1)c1cccc2nonc12 | -7% | -12% | i | i | -4% | i
C/C(=N\NC(=O)c1nnn(-c2nonc2N)c1CN(C)c1ccccc1)c1ccc(O)cc1 | -5% | -1% | i | i | -1% | i
CCCNC(=O)C1(C)CCCN(CCC(=O)c2ccccc2)C1 (centres undefined) | 6% | 16µM* | i | i | 14µM* | i
COc1ccc(-c2oc3cc(O)c(OC)c(O)c3c(=O)c2OC)cc1O | 57% | ? | ? | 0.82µM* | -38% | 0.65µM*
COc1ccc(-c2nnc(N3CCOCC3)c3ccccc23)cc1 | -8% | 1% | i | i | 1% | i
CC(NCc1cccc(OCc2ccccc2)c1)C(O)c1ccccc1 (centres undefined) | . | ? | . | i | -91% | i
Cc1ccc(NC(=O)c2cc([N+](=O)[O-])ccc2N2CCOCC2)cc1S(=O)(=O)N1CCOCC1 | -6% | ? | i | i | 6% | i
COCCNC(=O)/C(C#N)=C/c1cc(Br)c(O)c(OC)c1 | 3% | 13% | ? | i | 6% | i
COc1cc(C2c3c(-c4ccc(C)cc4)n[nH]c3C(=O)N2c2ccc(F)cc2)ccc1O (centres undefined) | ? | 11µM* | ? | i | -51% | i
Cc1ccc(S(=O)(=O)C(C#N)c2nc3ccccc3nc2N2CCN(C)CC2)cc1C (centres undefined) | . | ? | . | i | -27% | i
COc1ccc(/C=N/Nc2cc(C)nc(NS(=O)(=O)c3ccc(C)cc3)n2)cc1 | -4% | 13µM* | i | i | -46% | i
CCN1C[C@@H]2[C@@H]3C(=O)N(Cc4ccccc4)C(=O)[C@@H]3[C@](Cc3ccccc3)(C1=O)N2C(=O)c1ccc(Cl)c(Cl)c1 | ? | -1% | ? | ? | -16% | 18µM*
Cc1cc(C)c2nc(NNC(=O)c3cc(-c4cccs4)nc4ccccc34)sc2c1 | ? | ? | i | i | -26% | i
O=C(NC1CCCC1)C(c1ccc(F)cc1)N(Cc1ccccc1Cl)C(=O)CCl (centres undefined) | -17% | -27% | i | ? | -27% | 15µM*
Cc1ccc(-c2nc3ccc(C)cn3c2CC2CCCCC2)cc1 | 34% | . | i | ? | . | ?
SMILES | ATXN2 expr inh | TGFb inhibitor | S2 tox | KB-3-1 cytotox | HepG2 viability | KB-V1 MDR tox
O=S(=O)(Nc1ccccc1OC(F)F)c1ccc(S(=O)(=O)N2CCCC2)cc1 | 0% | -27% | i | i | 4% | 18µM*
Cn1cccc1/C=C1\CC(C(C)(C)C)C/C(=C\c2cccn2C)C1=O (centres undefined) | -13% | 50% | i | ? | -16% | 4.1µM*
CCCC1=NN2C(=N)/C(=C\c3cc(C)n(-c4cccc(C)c4)c3C)C(=O)N=C2S1 | 9% | -4% | i | i | 3.5µM* | i
O=C(NCCCN1CCN(c2ccccc2F)CC1)C1COc2ccccc2C1 (centres undefined) | -2% | -5% | i | i | -27% | i
COc1ccc(S(=O)(=O)N2CCc3ccccc3C2)cc1OC | 8% | -9% | i | i | -3% | i
CCc1sc(C(=O)Nc2ccc(OC)c(S(=O)(=O)N3CCOCC3)c2)cc1C | -35% | -23% | i | i | -13% | i
O=c1[nH]c(=O)n(-c2ccccc2)c2c1C(C(F)(F)F)(C(F)(F)F)N=C(CCC1CCCCC1)N2 | 2% | -5% | i | i | -19% | 5.2µM*
CCC(C)(C)n1nnnc1C(c1ccc(C)cc1)N(Cc1ccco1)Cc1cccs1 (centres undefined) | ? | -3% | i | ? | -15% | 11µM*
Cc1ccccc1OCC(=O)NCC(c1cccs1)N1CCOCC1 (centres undefined) | -11% | ? | i | ? | -5% | 16µM*
O=C(Nc1cccc(C(F)(F)F)c1)c1ccc2snnc2c1 | -5% | 3% | i | i | -21% | i
Cc1cc(C)cc(NC(=O)CSc2nc(-c3ccccc3)c3cc(F)ccc3n2)c1 | . | 0% | . | . | -5% | .
CCCCn1c(SCC(=O)NCCCOC)nc2c(sc3ccccc32)c1=O | . | -3% | . | . | -9% | .
CC(=O)Nc1cccc(C(=O)OCc2csc(CC(=O)Nc3ccccc3C)n2)c1 | -6% | 0% | i | i | -6% | 21µM*
O=C(Nc1ccc(Cl)cc1)Nc1ccc(Cl)c(C(F)(F)F)c1 | ? | . | 16µM*! | . | . | .
Cc1ccc(-n2nc3ccc(NC(=O)c4cc5ccccc5o4)cc3n2)cc1 | 30% | -6% | i | i | -12% | i

Assay outcomes as filed in PubChem BioAssay.
